Compounds with a hit are over-represented: about 20% of the library has one in this group of screens.
HCMV inh = human cytomegalovirus inhibition | hit rate 4.5% among 410,000 | activity change, negative = inhibition, % at 57.5 µM | HFF cells, HCMV-luciferase reporter, 72 h; hits give low values; in the data active = activity change below about -60%; inconclusive = no clear call, values can overlap the other calls; inactive = above about -39%; also: % is scaled to controls: 0 for no effect and ±100 for the full control effect
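Compounds were evaluated in HFFs infected with an HCMV luciferase reporter virus (MOI 1 PFU/cell). Luciferase in lysates collected 72 h post infection served as the replication measure.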
Pf growth 96h = inhibits malaria parasite growth, 96 h; P. falciparum luciferase reporter growth, 96 h; Potency, µM (highest dose often 28.7 µM), for the others: at the top dose activity change, negative = inhibition, actives largely listed as inhibitors; hit rate 6.9% among 320,000; AID 504834; also: potency is read from the fitted curve at half-maximal effect; % is scaled to controls: 0 for no effect and ±100 for the full control effect
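Erythrocytes infected with luciferase-expressing P. falciparum were dispensed at 2% hematocrit and 0.05% parasitemia (final), then incubated with compounds 96 hours at 37 C in 5% CO2. Luminescence after detection reagent addition reported growth.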
Cycloheximide cs = counter-screen hit for Shiga toxin inhibitors, cycloheximide | cell reporter, cycloheximide protein synthesis inhibition counterscreen | max response, % | hit rate 12% among 300,000 | AID 2314; in the data active = max response mostly above about 13%, no sharp cut-off; inactive = mostly below about 14%; also: read at 38.3 µM for the half of the compounds with a filed dose; 0% is about no effect
Pf growth 48h = P. falciparum growth inhibition at 48 hours (one generation). hit rate 5.9% among 310,000. Potency, µM (top dose mostly 28.7 µM), for inactives: at the top dose activity change, negative = inhibition, usual class: inhibitors. AID 504832. P. falciparum luciferase growth in erythrocytes, 48 h; also: potency is read from the fitted curve at half-maximal effect; % is scaled to controls: 0 for no effect and ±100 for the full control effect
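Compounds are pin-transferred into medium, infected erythrocytes (2% hematocrit, 0.1% parasitemia final) are added, and plates sit one parasite generation at 37 C in 5% CO2. Detection reagent is then added and luminescence measured.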
Shiga inhibitor = inhibitors of Shiga toxin in Vero cells | Vero cells, Shiga toxin protein synthesis inhibition reporter | AID 2315 | hit rate 9.2% among 290,000 | inhibition, % at 38.7 µM; in the data active = inhibition mostly above about 28%, no sharp cut-off; inactive = mostly below about 43%; also: 0% is about no effect
* hit, by the source's call; ? = inconclusive; nt = not tested or not shown; + = active, no number. Unless noted, calls follow the shape of the dose curve; as a rule, active = well fitted inhibition curve with a large enough effect; inconclusive = small, poorly fitted or top-dose-only effect, or another doubt; inactive = no such curve, though single readings can be large or run the other way.

SMILES	HCMV inh	Pf growth 96h	Cycloheximide cs	Pf growth 48h	Shiga inhibitor
COc1ccc(N2CCN(C(=O)NCc3ccc(C)cc3)CC2)cc1	?	27%	-2	10%	-10
Cc1cccc(C2=N[C@@H](CC(C)C)CO2)c1	nt	nt	33*	nt	+
CCCn1c(C)cc(/C=C(\C#N)C(=O)OCC(=O)Nc2cccc(OC)c2)c1C	-12	?	10	7%	-4
Oc1ccccc1-c1ccn[nH]1	-7	nt	nt	nt	nt
Cc1cc(N2CCN(C)CC2)nc2ccc(NC(=O)CCC3CCCC3)cc12	-36	?	-4	?	-8
O=C(CCS(=O)(=O)c1ccccc1)Nc1nc(-c2ccccn2)cs1	-103*	nt	nt	nt	nt
Cc1noc(C)c1COC(=O)c1ccccc1Oc1ccccc1	73	13µM*	-3	-5%	-20
COC(=O)c1ccc(C)c(NC(=O)CCSc2ccccc2)c1	4	1%	9	3%	-3
COC(=O)[C@H](Cc1ccccc1)NC(=O)c1ccc2ccccc2n1	-20	215%	18	207%	41*
NNC(=O)c1cc2cc3ccccc3nc2s1	-66*	13µM*	45*	?	67
CCOC(=O)C1CCCN(C(=O)c2cc3c(C)nc4ccccc4c3o2)C1 (centres undefined)	26	?	-2	?	-4
CCN(c1ccccc1)S(=O)(=O)c1ccc2[nH]cc(C(=O)NC3CCCCC3)c(=O)c2c1	-102*	nt	nt	nt	nt
COc1ccc2cc3c(N)nn(C(=O)c4ccc(F)cc4Cl)c3nc2c1	-70*	nt	nt	nt	nt
S=C(NCCSCc1ccccc1Cl)Nc1ccccc1	-22	?	2	?	20
COc1ccc(N2CCCn3c2nc2c3c(=O)n(CCc3ccccc3)c(=O)n2C)cc1	-38	?	-3	-2%	5
COc1ccc(-c2cc(C(=O)N3CCN(c4ccc(F)cc4)CC3)no2)cc1OC	-33	59%	1	-28%	-5
Cc1cc(C)c(C)c(S(=O)(=O)NCC(=O)NCC2CCCCC2)c1C	-62*	2%	-2	-16%	-12
COc1ccc(N2CCC(CNC(=O)Nc3ccc(Cl)cc3)C2)cc1 (centres undefined)	-26	-23%	14*	-19%	23
Cc1ccc(NC(=S)NC2CCN(Cc3ccccc3)CC2)cc1C	?	?	-1	?	-8
Cc1cc(C)nc(NC(=O)c2cc(-c3ccc4c(c3)OCO4)nc3ccccc23)c1	6	?	12	?	18
CCOc1cccc(CC(=O)NCc2ccc3c(c2)CCN3C(=O)c2cccc(C)c2)c1OCC	-67*	nt	nt	nt	nt
COc1ccc(NC(=S)NNc2ccc([N+](=O)[O-])cc2S(=O)(=O)Nc2ccc(C)cc2C)cc1	-66*	?	6	-6%	14
COc1ccc(-n2c(Cc3ccccc3)nnc2SCC(=O)N2CCCc3ccccc32)cc1	20	?	6	12µM*	9
CCN(CC)CCNC(=O)c1ccc(CSc2nc3ccncc3n2Cc2cccc(F)c2)cc1	-13	nt	nt	nt	nt
O=[N+]([O-])c1ccc(S(=O)(=O)N2CCN=C2SCc2cccnc2)cc1	-73*	3%	15	-17%	-1
SMILES	HCMV inh	Pf growth 96h	Cycloheximide cs	Pf growth 48h	Shiga inhibitor
O=C(O)c1cccc2c1C(=O)c1ccc(-c3ccc(F)cc3F)cc1S2(=O)=O	-61*	61%	nt	30%	nt
COCCn1c(SCc2ccc(F)cc2)nc2c1c(=O)[nH]c(=O)n2C	-18	13µM*	-2	-13%	-10
Cc1cc(Nc2ccc(F)cc2)n2c(nc3ccccc32)c1C#N	-25	nt	nt	nt	nt
CCCN(C(=O)CSc1nc2c(cnn2-c2ccccc2)c(=O)[nH]1)C1CCS(=O)(=O)C1 (centres undefined)	31	?	-6	9.3µM*	2
CC(C)c1cc(Cn2c3ccccc3c(=O)n2C(C)Cn2cc(-c3ccc(C(C)(C)C)cc3)nn2)on1 (centres undefined)	-33	nt	nt	nt	nt
O=C(CSc1nnc(COc2ccccc2)n1Cc1ccco1)c1ccc(F)cc1	-27	13µM*	37*	12µM*	26
CCOCC(=O)Nc1nc2ccc(S(C)(=O)=O)cc2s1	-21	-1%	33*	21%	54*
Nc1ccc(Oc2cc(N)cc(Oc3ccccc3)c2)cc1	193	?	44*	63%	68*
COc1ccccc1C(CNC(=O)c1oc2ccccc2c1C)N1CCCC1 (centres undefined)	?	13µM*	nt	?	nt
Cc1cc(C(=O)COC(=O)C2=NNC(=O)CC2)c(C)n1-c1ccccc1	0	nt	29*	13%	38*
COc1cc(F)c(S(=O)(=O)Nc2c(C)n(C)n(-c3ccccc3)c2=O)cc1OC	8	nt	nt	nt	nt
CCCCN(CCCC)CCNC(=O)CNC(=O)c1cccs1	9	?	-1	nt	31

Screening data: PubChem BioAssay, National Center for Advancing Translational Sciences (NCATS)
